Here are results for ten compounds from PubChem BioAssay AID1069 (NMMLSC, 2008).

Structures are written as SMILES. Active and inactive are the calls of the source.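 The calls were made as follows: active = high combined rank on largest and smallest cell-count-weighted shift across three tests, rank score above 45, floors 50 and 25 (some results past the limit were not filed as active); inactive = the rest.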

A short description of the first experiment: activators of LNCaP cell differentiation, retest, confirmation, side scatter shift, flow cytometry (AID 1069).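 Also: LNCaP human prostate cancer cells in low-serum medium with charcoal-stripped FBS; percent of cells with raised granularity gated so DMSO controls show 10%.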 Conditions: 4 d, at 100 µM, stronger effect = higher value. (In general: A flow cytometer gives signals particle by particle.)
In the case of `CCn1c(=O)cc(OCC(=O)N2CCN(Cc3ccc4c(c3)OCO4)CC2)c2ccccc21`, the side scatter shift is 0% (inactive).
On to `Cc1ccc(Cn2c(C)c3cnn(CC(=O)N4CCC5(CC4)OCCO5)c(=O)c3c2C)cc1`, for which the side scatter shift is 9.1% (inactive).
`Cc1cc(OCC(=O)O)c2c3c(c(=O)oc2c1)CCCC3`: the side scatter shift was 5.1% (inactive).
As to `Cc1nc2ccccc2c(=O)n1-c1ccc(F)cc1`, the side scatter shift was 8.9% (inactive).
As for `Clc1ccc(COC(Cn2ccnc2)c2ccc(Cl)cc2Cl)cc1` (stereo not given), the side scatter shift was 18.2% (inactive).
The same measure, in the same setting: as for `CCn1c(=O)cc(OCC(=O)N2CCC3(CC2)OCCO3)c2ccccc21`, the figure is 6.7% (inactive).
The same measure, in the same setting: as for `CCOc1ccc(C2SCC(=O)Nc3c2c(=O)[nH]n3C2CCCCCC2)cc1` (stereo not given), the figure is 22.2% (inactive).
With `O=C(COc1ccc2ccccc2c1)N1CCN(C2CCN(Cc3ccccc3)CC2)CC1`, the side scatter shift is 54.3% (inactive).
The same measure, in the same setting: as for `Cc1ccc2c(c1)[C@@H]1CN(C)CC[C@@H]1N2C(=O)Nc1cccc(C(F)(F)F)c1`, the figure is 23.1% (inactive); as for `C[C@H]1CCC/C=C/C2C[C@H](O)CC2[C@H](O)/C=C/C(=O)O1` (stereo not given in full), 8.7% (inactive).

The experiment is the same for the next values; noted with them: 4 d, side scatter shift, at 10 µM, stronger effect = higher value.
As for `CCn1c(=O)cc(OCC(=O)N2CCN(Cc3ccc4c(c3)OCO4)CC2)c2ccccc21`, the side scatter shift is 3.6%.
The same measure, in the same setting: as for `Cc1ccc(Cn2c(C)c3cnn(CC(=O)N4CCC5(CC4)OCCO5)c(=O)c3c2C)cc1`, the figure is 3.35%.
Turning to `Cc1cc(OCC(=O)O)c2c3c(c(=O)oc2c1)CCCC3`, the side scatter shift was 5.9%.
On to `Cc1nc2ccccc2c(=O)n1-c1ccc(F)cc1`, for which the side scatter shift was found to be 3.5%.
`Clc1ccc(COC(Cn2ccnc2)c2ccc(Cl)cc2Cl)cc1` (stereo not given): the side scatter shift worked out at 2.85%.
Consider `CCn1c(=O)cc(OCC(=O)N2CCC3(CC2)OCCO3)c2ccccc21`, for which the side scatter shift was 1.7%.
As to `CCOc1ccc(C2SCC(=O)Nc3c2c(=O)[nH]n3C2CCCCCC2)cc1` (stereo not given), the side scatter shift worked out at 10.5%.
Still for that read-out and setting: as for `O=C(COc1ccc2ccccc2c1)N1CCN(C2CCN(Cc3ccccc3)CC2)CC1`, the figure is 5.8%.
`Cc1ccc2c(c1)[C@@H]1CN(C)CC[C@@H]1N2C(=O)Nc1cccc(C(F)(F)F)c1`: the side scatter shift was 10.6%.
On the same count and under the same terms, then `C[C@H]1CCC/C=C/C2C[C@H](O)CC2[C@H](O)/C=C/C(=O)O1` (stereo not given in full), with 9.7%.
